Compounds with a hit are over-represented: about 3.4% of the library has one in this group of screens.
H9c2 protect: myocardial damage modulation in H9c2 cells | AID 588492 | protection from H2O2 cell death, % at 20 µM | H9c2 cardiomyocytes, H2O2 injury protection, ATPLite, 2 h | actives 0.63% (n = 360,000);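 active means compounds giving at least 50% protection of heart cells from peroxide-induced death in the single-dose screen, raw or plate-pattern-corrected value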
SMARCA2 act: SMARCA2 function activation, primary screen; AID 652017; MG213 cells, MMTV-luciferase reporter, dexamethasone, overnight; activation, % at 9.1 µM; actives 1% (n = 370,000); in the data active means activation above about 7.8%
Gli-Sufu block: antagonists of Gli-Sufu signaling; Sufu-KO-LIGHT fibroblasts, Gli luciferase reporter luminescence; inhibition, % at 5 µM; actives 0.74% (n = 340,000); AID 588413;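 active means inhibition above about 55%, limit read from the data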
COUP-TFII inh: NR2F2 (human) inhibition, primary screen; P24468; HEK293T NGFI-A luciferase reporter, luminescence; inhibition, % at 8.6 µM; actives 0.7% (n = 370,000); AID 686940;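 active means inhibition above a per-plate cutoff, mean inhibition of test wells between control levels plus 3 SD, cut at about 38% in these data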;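 further: cells cotransfected with COUP-TFII expression vector driving the NGFI-A reporter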
Target sequence (P24468 whole entry, looked up): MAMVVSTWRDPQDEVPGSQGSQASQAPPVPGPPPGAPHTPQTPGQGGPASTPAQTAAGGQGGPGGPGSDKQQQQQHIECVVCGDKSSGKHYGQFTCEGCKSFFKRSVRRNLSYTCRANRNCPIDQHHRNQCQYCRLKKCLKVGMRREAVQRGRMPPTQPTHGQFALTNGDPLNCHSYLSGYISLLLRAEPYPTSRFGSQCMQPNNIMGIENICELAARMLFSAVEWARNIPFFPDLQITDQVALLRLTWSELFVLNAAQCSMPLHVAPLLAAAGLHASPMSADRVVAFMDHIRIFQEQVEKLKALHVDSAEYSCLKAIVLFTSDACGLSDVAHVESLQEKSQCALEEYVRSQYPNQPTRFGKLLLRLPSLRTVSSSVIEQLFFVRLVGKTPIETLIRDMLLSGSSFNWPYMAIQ
FXN GAA850 act: increases GAA850 frataxin promoter reporter activity | actives 0.56% (n = 360,000) | HEK293 lucGAA850 FXN promoter luciferase reporter, 24 h; percent of 10 µM SAHA response | activation, % at 6 µM | AID 540364;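 active means activation above the average of all compounds screened plus 3 SD, cutoff fixed separately per campaign, cut at about 7.5% in these data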
GalR3 antag: antagonists of human GalR3. HEK293 GalR3-CNG cAMP membrane potential fluorescence; galR3 body fused to GalR1 C-terminus. inhibition, % at 3 µM. actives 0.44% (n = 360,000). AID 651719;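 active means inhibition above the screen-wide average plus 3 SD, cut at about 13% in these data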;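 further: forskolin and galanin both at EC90 stimulate the cells; cAMP rise reported by CNG channel membrane potential dye signal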
Target sequence (O60755 1-299 limits assumed): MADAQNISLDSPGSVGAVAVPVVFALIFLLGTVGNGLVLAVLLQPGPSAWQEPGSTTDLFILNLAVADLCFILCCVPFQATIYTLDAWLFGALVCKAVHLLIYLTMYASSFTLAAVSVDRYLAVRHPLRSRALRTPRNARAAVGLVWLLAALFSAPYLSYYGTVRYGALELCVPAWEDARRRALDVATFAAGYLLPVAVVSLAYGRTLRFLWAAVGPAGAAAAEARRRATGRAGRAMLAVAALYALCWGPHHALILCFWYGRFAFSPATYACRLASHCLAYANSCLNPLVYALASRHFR
GAA30 counter: GAA30 FXN promoter activation counter-screen. shares compounds with FXN GAA850 act. HEK293 lucGAA30 FXN promoter luciferase, 24 h; DMSO = 0%, 5 µM ipriflavone = 100%. activation, % at 6 µM. actives 66% (n = 1,900). AID 588350;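 active means mean activation above the mean of solvent-only control wells plus 3 SD, cut at about 22% in these data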;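 further: counterscreen of GAA850 promoter hits where activity marks nonselective or luminescence artifacts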
FXN GAA850 conf: confirmation of GAA850 frataxin (FXN) promoter activators; shares compounds with FXN GAA850 act; HEK293 lucGAA850 FXN promoter luciferase reporter, 24 h; 100% = activation by SAHA; activation, % at 6 µM; actives 86% (n = 1,900);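 active means mean activation above a set limit taken from the primary screen, cut at about 8% in these data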
Each line names hits and unclear results; the compound was inactive in the other large screens (follow-up assays come after a bar, where shown).

CCn1c2ccccc2c2nc3cc(C(=O)O)ccc3nc21	FXN GAA850 act 11.9 | GAA30 counter 100.5 | FXN GAA850 conf 27.1
Cc1cc(C(=O)CSc2n[nH]c(N)n2)c(C)n1-c1ccccc1	FXN GAA850 act 8.9 | GAA30 counter 101 | FXN GAA850 conf 28
Cc1ccccc1Oc1ccc(NC(=O)C2CC=CCC2C(=O)O)cc1 (stereo not drawn)	none
CC(C)c1ccc(/C=C/C(=O)NC(=S)NN2CCOCC2)cc1	none
COc1ccc(-c2noc(-c3ccoc3C)n2)cc1OC	FXN GAA850 act 7.8 | GAA30 counter 96 | FXN GAA850 conf 33
Cc1ccc(N(C(=O)c2nsc(Cl)c2Cl)C(C(=O)NC2CCCC2)c2ccc(O)cc2)cc1C (stereo not drawn)	FXN GAA850 act 9.5 | GAA30 counter 34 | FXN GAA850 conf 14
CC[C@]1(C(=O)OC)[C@H]2C(=O)N(Cc3ccccc3)C(=O)[C@H]2[C@H]2CN=C(SCC3CC3)N21	FXN GAA850 act 17 | GAA30 counter 30 | FXN GAA850 conf 18
COc1ccc(-c2noc(-c3ccccc3Cl)n2)cc1OC	FXN GAA850 act 8.6 | GAA30 counter 112 | FXN GAA850 conf 40
Cc1ccc(-c2nnnn2C2C/C(=N\NC(N)=S)C3OCC2O3)cc1 (stereo not drawn)	none
CC1=CN2C(=N)/C(=C/c3ccc([N+](=O)[O-])o3)C(=O)N=C2S1	FXN GAA850 act 12.4 | GAA30 counter inactive | FXN GAA850 conf inactive
Cc1nnc2sc(SCc3ccc(Cl)cc3)nn2c1=O	none
O=C(O)c1ccccc1NN=C1CCCCC1	FXN GAA850 act 9.0 | GAA30 counter 38.0 | FXN GAA850 conf inactive
CN(C)C(=O)CCC(=O)N1CCCC(C(=O)c2ccc3c4c(cccc24)CC3)C1 (stereo not drawn)	FXN GAA850 act 10 | GAA30 counter 44 | FXN GAA850 conf 13
O=C(CCn1cnnn1)N1CCCC(Nc2ccc(F)cc2)C1 (stereo not drawn)	none
COC(=O)C1=C(C)N(C)C(=O)NC1c1cc(Cl)c(O)c(OC)c1 (stereo not drawn)	FXN GAA850 act 7.8 | GAA30 counter inactive | FXN GAA850 conf 11.8
C=CCNC(=O)C(=O)NN=C1CCN(C)CC1	none
Cc1c(C(=O)NCc2cccc(Cl)c2)sc(=O)n1Cc1cccc(F)c1	FXN GAA850 act 11.8 (no result: Gli-Sufu block) | GAA30 counter inactive | FXN GAA850 conf inactive
O=C(COC(=O)/C=C/c1ccc2ccccc2n1)NNC(=O)c1ccc([N+](=O)[O-])cc1	none
CC[C@]1(C(=O)OC)[C@H]2C(=O)N(Cc3ccccc3)C(=O)[C@H]2[C@H]2CN=C(SCc3ccc(C)cc3)N21	FXN GAA850 act 13 | GAA30 counter 34 | FXN GAA850 conf 14
COC(=O)c1ccc(COC(=O)CNC(=O)c2ccc(-c3ccccc3)cc2)cc1	FXN GAA850 act 8.1 | GAA30 counter 76 | FXN GAA850 conf 22
CCCCCCCCOC(=O)C[N+](C)(C)C/C=C(/C)Cl	none
Brc1ccccc1OCCCn1cnc2ccccc21	FXN GAA850 act 8.7 | GAA30 counter 101 | FXN GAA850 conf 36
CN(c1ccc(NC(=O)Cc2c[nH]c3ccccc23)cc1)c1ccccn1	none (no result: H9c2 protect, Gli-Sufu block, FXN GAA850 act)
CCOc1ncccc1C(=O)Nc1ccc(S(=O)(=O)NC2=NCCCCC2)cc1	none
O=C(NC1CCCCC1)C(c1cccs1)N(C(=O)Cc1c[nH]c2ccccc12)c1ccc(F)cc1 (stereo not drawn)	FXN GAA850 act 10 | GAA30 counter inactive | FXN GAA850 conf inactive
CCCCCCCCN1C(=O)N2Cc3cc(OC)ccc3C2CS1(=O)=O (stereo not drawn)	none (no result: H9c2 protect, Gli-Sufu block, FXN GAA850 act, GalR3 antag)
CC(=O)c1c(C)[nH]c(C(=O)Nc2ccccc2C)c1C	none (no result: H9c2 protect, SMARCA2 act, Gli-Sufu block, FXN GAA850 act, GalR3 antag)
CCOC(=O)CSc1nc(N)c(C#N)c(-c2cccs2)c1C#N	none
c1ccc2sc(N3CCCCC3)nc2c1	none
Cc1nn(CC(=O)N2CCN(c3ccc(Cl)cc3)CC2)c(=O)c2cccn12	none (no result: GalR3 antag)
Cc1ccc(/C=N\Nc2cn[nH]c(=O)c2Cl)cc1	FXN GAA850 act 11 | GAA30 counter 104 | FXN GAA850 conf 32
NC(=O)C1CCN(C(=O)c2cccc(S(=O)(=O)N3CCCC3)c2)CC1	none
N/C(=N\OC(=O)c1cccs1)c1cccc(Br)c1	FXN GAA850 act 8.0 | GAA30 counter 57 | FXN GAA850 conf inactive
Fc1ccc(-c2ccc(Nc3cccc(F)c3)nn2)cc1	FXN GAA850 act 8.3 | GAA30 counter 93.3 | FXN GAA850 conf 30.8
COc1ccc(S[C@]2(C(=O)NCCCN(C)C)CC(=O)N[C@@H]2c2ccc(OC)cc2)cc1	none (no result: H9c2 protect, Gli-Sufu block, FXN GAA850 act, GalR3 antag)
Fc1ccc(N2CCN(c3cnc4ccccc4n3)CC2)cc1	FXN GAA850 act 7.9 | GAA30 counter 106.1 | FXN GAA850 conf 41.4
NC(=O)c1ccsc1NC(=O)COC(=O)Cc1ccsc1	none
O=C(c1ccc(-c2ccc([N+](=O)[O-])cc2)o1)N1CCCCC1	FXN GAA850 act 8.5 | GAA30 counter 125 | FXN GAA850 conf 44
COC(=O)C1CN(Cc2cn(Cc3ccccc3)nn2)CCS(=O)(=O)N1Cc1ccc(Cl)cc1 (stereo not drawn)	none (no result: H9c2 protect, Gli-Sufu block, FXN GAA850 act, GalR3 antag)
CCCc1cc(=O)[nH]c(SCC(=O)NC2CCCCCCC2)n1	none
N#C/C(=N\Nc1ccc(Cl)cc1)C(=N)N1CCCCCC1	FXN GAA850 act 11.9 | GAA30 counter 129.6 | FXN GAA850 conf 49.1
Cc1ccc(OC(=O)CCC(=O)Nc2ccc(C)c(C)c2)cc1	none
COc1ccccc1NC(=O)c1ccc(NS(=O)(=O)c2cccc3cccnc23)cc1	FXN GAA850 act 8.6 | GAA30 counter inactive | FXN GAA850 conf 9.8
Cn1c(C(=O)O)cc2cc(Oc3ccccc3)ccc21	none

From PubChem BioAssay
